Measured values: PMC5540273 (PLoS ONE, 2017)

Test system: PAK7
Conditions: concentration: 1 μM,replicates: in singlicate; n = 1
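Also: KINOMEscan kinase panel screen.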

Going from `CC(C)c1nc(-c2cccc(NS(=O)(=O)c3ccccc3)c2)c(-c2ccnc(Nc3ccc4c(c3)CN(C)CC4)n2)s1` [GSK1649598] to `OCCn1cc(-c2cnc3nnn(Cc4ccc5ncccc5c4)c3n2)cn1`, the “%Inh” value falls from 3% to 0%.

For `O=C(Nc1n[nH]c2cc(-c3ccco3)ccc12)C1CC1` [SB-737447], the “%Inh” value was 8%.

Test system: T1, PCTK1
T1 construct: gene CDK16
Conditions: concentration: 1 μM,replicates: in singlicate; n = 1

`COC(=O)Nc1nc2cc(Oc3ccc(NC(=O)Nc4cc(C(F)(F)F)ccc4Cl)cc3)ccc2[nH]1.Cl` [GW697465] and `CN1CCN(CCNc2nc3cc(Oc4ccc(NC(=O)Nc5cc(C(F)(F)F)ccc5F)cc4)ccc3[nH]2)CC1.Cl.Cl` [GW768504] are the same in “%Inh” value: 0% for the first, 0% for the second.

First: CS(=O)(=O)c1cccc(CNc2nc(Nc3ccc4c(c3)[C@@H]3C[C@@H]4CNC3=O)ncc2C(F)(F)F)c1
Second: Cc1ccc2c(-c3ccnc(Nc4ccc(C(F)(F)F)cc4)n3)cnn2n1 [GW819776]
The “%Inh” value of the first is lower: 0% for the first, 6% for the second.

First: COc1cccc(C2=C(Nc3cccc(Cl)c3)C(=O)NC2=O)c1 [SB-341556]
Second: Cc1ccc(Nc2ccnc(Nc3ccc4c(c3)CS(=O)(=O)C4)n2)cc1O.Cl [GW579362]
The “%Inh” value of the first is lower: 9% for the first, 17% for the second.

Going from `COc1cc2c(Nc3ccc(NC(=O)c4ccccc4)cc3)ncnc2cc1OCCCN1CCOCC1` [GSK301329] to `COc1cccc(OC)c1C(=O)Nc1cccc(-c2nn3ccccc3c2-c2ccnc(Nc3cccc(F)c3)n2)c1` [GSK361065], the “%Inh” value falls from 3% to 0%.

Going from `Cc1cccc(-c2nc(Nc3ccncc3)c3sccc3n2)n1` [GW869641] to `O=c1[nH]cc(-c2ccc(O)cc2)c2sc(-c3ccncc3)cc12` [GSK1033723], the “%Inh” value falls from 22% to 1%.

Going from `C[C@@H](Oc1cc(-n2cnc3cc(-c4cnn(C)c4)ccc32)sc1C(N)=O)c1ccccc1Cl` [GSK580432] to `C[C@@H](Oc1cc(-n2cnc3cc(-c4ccncc4)ccc32)sc1C(N)=O)c1ccccc1Cl` [GSK479719], the “%Inh” value rises from 0% to 1%.

Compared with `Cn1ccc2ncnc(Oc3ccc(NC(=O)Nc4cnn(C(C)(C)C)c4)c(Cl)c3)c21`, `Cn1ccc2ncnc(Oc3ccc(NC(=O)Nc4cncc(C(F)(F)F)c4)c(Cl)c3)c21` is lower in “%Inh” value: 24% for the first, 0% for the second.

Compared with `Cn1ccc2ncnc(Oc3ccc(NC(=O)Nc4ccnc(C(F)(F)F)c4)c(Cl)c3)c21`, `Cn1ccc2ncnc(Oc3ccc(NC(=O)Nc4cccc(C(F)(F)F)c4)c(Cl)c3)c21` is lower in “%Inh” value: 21% for the first, 0% for the second.

Compared with `c1ccc(Oc2ccc(Nc3ccnc4ccc(-c5ccccn5)cc34)cc2)cc1` [GW407034], `Cl.Nc1n[nH]c2cc(-c3ccccn3)ccc12` [GSK2189892] is lower in “%Inh” value: 8% for the first, 0% for the second.

Going from `COC(=O)c1cccc(NC(=O)NC2CCN(c3ccnc(NCc4ccc(F)cc4)n3)CC2)c1` [GSK1379860] to `N#Cc1cccc(C(=O)NC2CCN(c3ccnc(Nc4ccc(F)cc4)n3)C2)c1` (stereo not shown) [GSK1379708], the “%Inh” value falls from 8% to 1%.

`COc1cccc(CNC(=O)NC2CCN(c3ccnc(Nc4cc(OC)c(OC)c(OC)c4)n3)C2)c1` (stereo not shown) [GSK1379765] and `COc1cc2ncn(-c3cc(OCC4CCCCC4)c(C(N)=O)s3)c2cc1OC` [GSK204559] are the same in “%Inh” value: 3% for the first, 3% for the second.

`O=C(NCC1CC1)c1ccc(-c2cc(C(=O)NC3CC3)ccc2F)cc1` [GW810445] and `CCOC(=O)N1CCC(n2cnc(-c3ccc(F)cc3)c2-c2ccnc(N)n2)CC1` [SB-219952] are the same in “%Inh” value: 0% for the first, 0% for the second.

`C[C@@H]1CNc2c(sc3ccc4nc(-c5ccc(O)cc5)ccc4c23)C(=O)N1` and `C[C@@H]1CNc2c(sc3ccc4nc(-c5ccncc5)ccc4c23)C(=O)N1` are the same in “%Inh” value: 0% for the first, 0% for the second.

Compared with `CCNCC(Cc1ccccc1)NC(=O)c1cc(Br)c(-c2ccnc3[nH]ccc23)s1.Cl.Cl` (stereo not shown) [GSK1383280], `Cl.Cl.NC[C@H](CC1CCCCC1)NC(=O)c1ccc(-c2ccnc3[nH]ccc23)s1` [GSK1581428] is higher in “%Inh” value: 0% for the first, 6% for the second.

`CN(c1ccc2c(c1)nc(NCc1ccc(F)cc1)n2C)c1ccnc(Nc2ccc(CS(C)(=O)=O)cc2)n1.Cl` [GW813244] and `CSc1nccc(-c2c(-c3ccc(F)cc3)ncn2CCCN2CCOCC2)n1.Cl` [SB-217146] are the same in “%Inh” value: 0% for the first, 0% for the second.

In the case of `O=C(Nc1ccc(Oc2ccc3nc(NC(=O)C4CC4)cn3n2)c(F)c1)c1cccn(-c2ccccc2)c1=O`, the “%Inh” value is reported as 0%.
